Assay outcomes (PubChem BioAssay)
This is a sample that favours compounds with a hit; in the whole collection about 12% have one here.
USP7 block = inhibitors of human USP7 deubiquitinase. Q93009. purified USP7, Ub-rhodamine cleavage fluorescence. inhibition, % at 20 µM. actives 0.3% (n = 47,000). AID 1645854
USP8 inh = blocks human USP8 ubiquitin-rhodamine cleavage; P40818; purified USP8, Ub-rhodamine cleavage fluorescence, 30 min; inhibition, % at 20 µM; actives 4.2% (n = 47,000); AID 1645853
USP30 inh = human USP30 deubiquitinase inhibition | Q70CQ3 | purified USP30, Ub-rhodamine cleavage fluorescence | inhibition, % at 25 µM | actives 5.3% (n = 47,000)
USP17 inh = blocks human USP17 ubiquitin-rhodamine cleavage; A8MUK1; purified USP17, Ub-rhodamine cleavage fluorescence, 3 h; inhibition, % at 50 µM; actives 6.5% (n = 47,000)
Target sequence (A8MUK1 whole entry, looked up): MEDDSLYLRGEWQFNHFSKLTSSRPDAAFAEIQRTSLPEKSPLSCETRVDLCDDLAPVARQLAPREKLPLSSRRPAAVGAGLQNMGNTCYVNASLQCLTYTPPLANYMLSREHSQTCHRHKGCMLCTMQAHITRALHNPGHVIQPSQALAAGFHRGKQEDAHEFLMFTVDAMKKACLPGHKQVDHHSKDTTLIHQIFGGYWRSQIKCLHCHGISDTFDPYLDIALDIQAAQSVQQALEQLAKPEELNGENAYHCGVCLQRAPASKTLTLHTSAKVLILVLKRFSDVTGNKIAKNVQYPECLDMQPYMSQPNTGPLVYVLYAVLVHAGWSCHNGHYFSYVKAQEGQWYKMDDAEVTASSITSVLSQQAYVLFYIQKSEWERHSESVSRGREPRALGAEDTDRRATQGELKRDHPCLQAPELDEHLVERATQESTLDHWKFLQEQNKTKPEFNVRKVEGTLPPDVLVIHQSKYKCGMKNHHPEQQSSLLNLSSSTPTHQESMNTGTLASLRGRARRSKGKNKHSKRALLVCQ
UCHL1 block = human UCHL1 deubiquitinase inhibition; purified UCHL1, Ub-rhodamine cleavage fluorescence; AID 1645859; actives 0.2% (n = 47,000); inhibition, % at 20 µM
USP10 block = inhibitors of human USP10 deubiquitinase. Q14694. purified USP10, Ub-rhodamine fluorescence, 60 min. inhibition, % at 20 µM. actives 1.1% (n = 47,000). AID 1645856
Of the large screens only hits and unclear results are named; the others gave an inactive call. Rule as the data show it: active = inhibition above about 30%; inactive = the rest.

COc1cc2c(cc1OC)CC(=O)N(Cc1ccc([N+](=O)[O-])cc1)C=C2	none (no result: USP30 inh)
CC1(O)CC(=O)c2c(cc3cc(O)cc(O)c3c2O)C1 (centres undefined)	USP7 block 94, USP8 inh 70, USP17 inh 77, UCHL1 block 93, USP10 block 79
COc1cccc(CNC(=O)CCCCCn2c(=O)[nH]c3ccccc3c2=O)c1	USP30 inh 41.2
Cc1cnnn1-c1ccc(C(=O)Nc2ccc(Cl)cc2Cl)cc1	USP8 inh 59, USP30 inh 81, USP17 inh 84
O=C(CNC(=O)c1cc2ccccc2o1)Nc1ccc2c(c1)OCCO2	USP17 inh 63
CCN1C(=O)COc2cc(-c3noc(C(=O)N4CCN(C)CC4)n3)ccc21	none
CC1(C)CC(=O)C2=C(C1)Nc1ccccc1N(C(=O)Cc1ccccc1)C2c1ccc(F)cc1 (centres undefined)	none
COc1ccccc1OCC(=O)Nc1ccc2c(c1)CCC(=O)N2Cc1ccccc1	USP30 inh 54
Cc1cc(F)ccc1NS(=O)(=O)c1c[nH]c2ccc([N+](=O)[O-])cc12	USP30 inh 42, USP17 inh 46
CCCCOc1ccc(-c2nc(SCCc3ccccc3)c3c4c(sc3n2)COC(C)(C)C4)cc1	none
CCCc1ccc(C(=O)[C@@H]2[C@@H](C(=O)c3cccs3)N3c4ccc(C)cc4C(C)=C[C@@H]3[C@@]23C(=O)Nc2ccccc23)cc1	USP7 block 33, USP8 inh 67, USP10 block 38
COc1ccccc1CNC(=O)c1nc(N2CCOCC2)c2c(C)cc(C)nc2n1	none
CC1CCN(S(=O)(=O)c2ccc3ncn(CC(=O)Nc4ccc(F)cc4F)c(=O)c3c2)CC1	none
CC(=O)Nc1ccc(S(=O)(=O)N2CCC(C(=O)Nc3ccc4cc[nH]c4c3)CC2)cc1	none
CCc1nnc(NC(=O)Cn2ncc3c(=O)oc4ccc(C)cc4c32)s1	USP17 inh 31
Cc1ccc2[nH]c3c(=O)n(CCc4ccc(O)cc4)cnc3c2c1	USP30 inh 93, USP17 inh 57
CCc1ccc(NC(=O)C2CCN(c3nc4nc[nH]c(=O)c4s3)CC2)cc1	USP30 inh 34
CCCCCCCc1cc(OC(=O)c2c(CCCCCCC)cc(O)cc2O[C@@H]2O[C@H](CO)[C@@H](O)[C@H](O)[C@H]2O)cc(O)c1C(=O)O	USP7 block 101, USP8 inh 99, USP30 inh 110, USP17 inh 102, UCHL1 block 88, USP10 block 101
COc1ccccc1NC(=O)C1=C(C)Nc2nc3ccccc3n2C1c1ccncc1 (centres undefined)	none
O=C(Cn1c(COc2ccccc2)nc2ccccc21)Nc1cc(Cl)ccc1Cl	USP8 inh 55
Cc1ccc(NC(=O)CCn2nc(C)c(S(=O)(=O)N3CCOCC3)c2C)cc1C	none
O=C(NCc1noc(-c2ccccc2)n1)c1coc(-c2ccccc2)n1	none
CCCS(=O)(=O)N1CCCc2ccc(NS(=O)(=O)c3ccc(OC)cc3)cc21	none
O=S(=O)(c1ccccc1)N1CCC2(CN(CC3CCCC3)C2)C1	none
CCOc1ccc(CCNC(=O)c2ccc3c(SCC(=O)O)c4c(nc3c2)CCC4)cc1OCC	USP17 inh 34
Cc1cnc(NC(=O)c2cc3c(C)nn(Cc4ccccc4Cl)c3s2)s1	USP8 inh 55.9
COC(=O)COc1ccc(/C=N/NC(=O)c2ccc(CN3CCc4ccccc4C3)cc2)cc1	USP8 inh 36, USP30 inh 54
O=C(CNC1Cc2ccccc2C1)Nc1ccccc1N1CCOCC1	USP8 inh 46
Cc1ccc(NC(=O)Cc2nn[nH]n2)cc1Cl	none
CC(C)(C)c1nn(-c2ccc(Cl)cc2)c2[nH]c(=O)c(CNCc3ccco3)cc12	USP8 inh 66
COc1ccc(-n2ccn3c(CCC(=O)NCc4ccc(F)cc4)nnc3c2=O)cc1	USP17 inh 69
Cc1ccc(NC(=O)c2cccn2Cc2noc(C3CC3)n2)cc1	none
COc1cc2c(=O)n(CCC(=O)NCc3ccco3)c(=O)n(CC(=O)N3CCCc4ccccc43)c2cc1OC	none
O=C(CS(=O)(=O)c1ccc(F)cc1)Nc1ccc(-c2nc3ccccc3s2)c(O)c1	USP17 inh 37
O=C1c2[nH]nc(-c3ccccc3O)c2C(c2ccc(F)cc2)N1Cc1ccco1 (centres undefined)	USP8 inh 71, USP30 inh 52, USP17 inh 39
CCOC(=O)N1CCN(S(=O)(=O)c2ccc3c(c2)CCN3C(C)=O)CC1	none
CC1Oc2nc3ccccc3cc2CN(Cc2ccc(F)cc2)C1=O (centres undefined)	none
CCC(NC(=O)c1ccc2c(c1)OCO2)c1ccccc1 (centres undefined)	none
COc1cc(C2CCN(C(=O)c3ccc(Cl)cc3)CC2)on1	none
Cc1ccc(C)c(Nc2nc(NCc3ccccc3)c3ccccc3n2)c1	USP30 inh 82, USP17 inh 51
Cn1c(SCC(=O)Nc2ccc(N3CCOCC3)cc2)nnc1-c1ccco1	none
CCNC(=O)N1CCc2c(cccc2-n2nnc(C(=O)N(C)Cc3ccco3)c2C)C1	USP8 inh 37
C=C1CO[C@]2(O)C[C@H](C)[C@H]3C[C@@H](O)C(C)=C[C@@H]3[C@]12O	none
O=C(COC(=O)c1n[nH]c2ccccc12)Nc1ccc2c(c1)CCC2	USP8 inh 30.3
Cc1ccc(/C=C/C(=O)Cc2ccccc2)cc1	USP30 inh 30, USP17 inh 41
Cc1cc(-c2cc3nc4c(c(=O)n3[nH]2)CN(Cc2ccc(C)o2)CC4)no1	USP17 inh 46
CC(=O)Nc1ccc(C(=O)N2CCC(Cn3cccn3)CC2)cc1	none
O=C(O)CN1CCC2(CCC1=O)NC(=O)c1cc(Cl)ccc1N2 (centres undefined)	none
CCOc1ccccc1NC(=O)c1nnn(-c2ccc3noc(-c4ccccc4)c3c2)c1C	none
Cc1ccccc1Nc1nc(N)nc(CN(C)Cc2ccccc2)n1	none
O=C(Cn1c(=O)n(Cc2ccc(F)cc2)c(=O)c2ncccc21)Nc1ccccc1	USP30 inh 65
O=C(O)c1cc(NC(=O)C(Sc2cccc(NC(=O)c3ccccc3F)c2)c2ccccc2)ccc1O (centres undefined)	none
COc1ccccc1NC(=O)C1CC(=O)N(c2ccc3oc(C)nc3c2)C1 (centres undefined)	none
CCOC(=O)[C@@H]1CN(C(=O)CC)[C@H]2c3cccc(C)c3O[C@@H]12	none
O=C(Nc1ccc(S(=O)(=O)NC2=NCCCCC2)cc1)c1ccccc1	none
Cc1nc(-c2ccc(C)c(S(=O)(=O)NCc3ccccc3C)c2)cs1	none
NC(=O)c1nnn(-c2ccc(NC(=O)c3ccc(F)c(F)c3)cc2)n1	USP17 inh 64
